# Assay outcomes (PubChem)
# PrP UTR inh – inhibition of PrP 5' UTR reporter expression. cell-based PrP 5' UTR mRNA reporter, plate reader. inhibition, % (concentration not given with the values). 340,000 tested, 0.35% active; in the data active = inhibition above about 52%; also: 0 = median of the neutral control wells
# PrPC surface inh – inhibitors of human cell surface prion protein PrPC; P04156; TR-FRET read-out; inhibition, % at 13.8 µM; 370,000 tested, 0.43% active; AID 720596; in the data active = inhibition above about 24%; also: 0% = median of the test wells and 100% = reference compound wells
# Mtb hypoxia inh – reduces hypoxia-regulated biosensor signal in M. tuberculosis. M. tuberculosis hypoxia-regulated fluorescent reporter, fluorescence. 300,000 tested, 0.1% active. fluorescence inhibition, % (concentration not given with the values); in the data active = fluorescence inhibition mostly above about 23%, no sharp cut-off; inactive = mostly below about 17%
# GDH-TPI counter-1 – counter-screen for M. tuberculosis FBA inhibitors: GDH-TPI coupled enzymes. GDH-TPI coupled enzyme counterscreen, NADH absorbance. inhibition, % at 4.8 µM. 360,000 tested, 1.2% active; in the data active = inhibition above about 30%;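 also: 0% = DMSO wells and 100% = wells lacking the enzyme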
# Y pestis TopoI – inhibitors of Yersinia pestis topoisomerase I; activity, % at 10 µM; Y. pestis Topo-I cleavage product accumulation, plate reader; 360,000 tested, 0.064% active; AID 504884; in the data active = activity above about 50%, passing the limit was not always enough
# Mtb FBA inh – inhibitors of M. tuberculosis fructose-bisphosphate aldolase; P9WQA3; purified M. tuberculosis FBA, fluorescence read-out; inhibition, % at 1 µM; 360,000 tested, 2.3% active; AID 588726;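 also: 0% = vehicle and 100% = reference inhibitor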
# Target sequence (P9WQA3 whole entry, looked up): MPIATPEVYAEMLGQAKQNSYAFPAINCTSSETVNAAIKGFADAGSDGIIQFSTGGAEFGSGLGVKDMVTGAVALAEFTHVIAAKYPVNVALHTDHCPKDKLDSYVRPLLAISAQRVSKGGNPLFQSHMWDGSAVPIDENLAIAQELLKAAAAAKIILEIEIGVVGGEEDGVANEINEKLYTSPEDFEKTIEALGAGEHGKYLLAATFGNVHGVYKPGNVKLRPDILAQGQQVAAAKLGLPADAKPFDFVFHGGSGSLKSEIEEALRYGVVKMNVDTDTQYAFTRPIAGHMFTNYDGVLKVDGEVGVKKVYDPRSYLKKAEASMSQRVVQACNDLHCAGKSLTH
# Mtb FBA inh conf – confirmation of M. tuberculosis fructose-bisphosphate aldolase inhibitors; AID 651616; shares compounds with Mtb FBA inh; 5,600 tested, 78% active; inhibition, % at 1 µM; purified M. tuberculosis FBA, fluorescence read-out;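 also: 0% = vehicle wells and 100% = reference inhibitor wells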
# GDH-TPI counter-2 – inhibits GDH-TPI coupling enzymes, flagging Mtb FBA hits; shares compounds with Mtb FBA inh; GDH-TPI coupled enzyme counterscreen, fluorescence; inhibition, % at 1 µM; 5,600 tested, 81% active; AID 652141; in the data active = inhibition above about 10%
# GDH-TPI DR – GDH-TPI dose response counter-screen for Mtb FBA | shares compounds with Mtb FBA inh | GDH-TPI coupled enzyme assay, fluorescence, artifact counterscreen | IC50, µM | 170 tested, 79% active | AID 652145; call rule not given here
# Starred values were filed as active, the others as inactive; . = no result given; + = active, no number. The list is not random: actives were taken first. Their share in the collection is about 3.8%. Rule as the data show it, unless noted: active = inhibition above about 27%; inactive = the rest.
SMILES,PrP UTR inh,PrPC surface inh,Mtb hypoxia inh,GDH-TPI counter-1,Y pestis TopoI,Mtb FBA inh,Mtb FBA inh conf,GDH-TPI counter-2,others
Cc1cccc(C=Nc2ccc3c4c(cccc24)CC3)c1O,-3.3,4.3,10.8,-0.7,-11.6,36.5*,54.4*,54.5*,
CN(C)CCCNC(=O)C[C@H]1C[C@H](C(=O)N2CCCCC2)[C@@]2(C)c3[nH]c4cc(-c5ccco5)ccc4c3CCN2C1=O,1.6,-6.3,-14.2,18.8,-24.0,33.8*,40.6*,34.4*,
CCCCn1c(=NC(=O)c2ccc3c(c2)OCO3)c(C#N)cc2c(=O)n3cccc(C)c3nc21,-8.4,-4.1,.,-1.5,4.0,77.4*,+,+,
CSc1nc2ccc(NC(=O)c3ccc(F)c(F)c3)cc2s1,-55.5,10.3,7.4,0.6,-5.0,0.9,.,.,
CSc1nccc(NN=Cc2ccccc2)n1,.,.,1.7,.,.,.,.,.,
CCOC(=O)/C(C#N)=C1/SC(CC)C(=O)N1c1ccc(C)cc1 (stereo unspecified),-30.8,6.1,.,8.3,2.3,2.0,.,.,
CCc1cc(=O)oc2c(C)c(OCC(=O)N3CCC(C(=O)O)CC3)ccc12,-3.2,5.1,.,14.7,4.6,37.7*,-6.7,-9.4,
COC(=O)C1=CN(c2cccc(Cl)c2)C=C(C(=O)OC)C1c1cccc(OC)c1,-7.8,-3.6,-3.7,0.3,39.6,54.4*,110.8*,93.6*,
COc1ccc2c(=O)cc(C(=O)O)oc2c1,-16.8,3.6,3.4,9.2,-2.4,5.9,.,.,
CCNC(=S)N(CCN(C)C)Cc1cc2cc3c(cc2[nH]c1=O)OCO3,-19.4,7.3,2.4,13.8,0.5,43.6*,57.9*,42.8*,
COc1ccc(C=NNC(=O)CNc2ccc(Br)cc2)c(C(=O)O)c1OC,.,.,-1.4,.,.,.,.,.,
COC(=O)c1cnn(-c2ccc(Cl)cc2)c1/C=N/NC(N)=S,-19.3,-24.7,.,18.4,4.5,45.2*,67.2*,34.8*,
O=c1cc(C(F)(F)F)[nH]c2ccc(C(F)(F)F)cc12,5.7,1.1,-9.3,4.9,0.2,35.2*,65.1*,49.9*,
O=C(C(=NO)n1cncn1)c1ccccc1Cl,.,.,15.3,.,.,.,.,.,
CCCCN(C)CCNC(=O)c1cc2c(-c3ccccc3F)nn(C)c2s1,-4.5,-2.3,15.4,5.9,-6.5,45.9*,37.5*,32.5*,
COc1ccc(-c2cn(N=Cc3ccc(Cl)cc3Cl)c(N)n2)cc1,.,.,5.0,.,.,.,.,.,
Cc1cc(-n2c(C)cc(C(=O)COc3ccc4ccc(=O)oc4c3)c2C)no1,-20.0,-1.2,6.3,2.8,0.6,28.3*,59.8*,59.1*,
Cc1c(C)c2cc(Cl)c(OCc3nn[nH]n3)cc2oc1=O,-20.7,-0.2,.,11.8,-4.4,55.5*,92.0*,75.0*,
O=c1c2ccccc2nc2c3ccccc3c(NCCO)nn12,-0.4,-9.6,3.5,8.4,2.8,33.1*,+,+,
CCOC(=O)c1c(NC(=O)COC(=O)c2nccnc2N)sc2c1CCC2,-17.0,-4.9,3.9,13.1,-9.2,45.1*,123.6*,93.0*,
C#CCOCCOCCOCCNc1nc(N2CCN(C(=O)CCCCCCCCCCNC(=O)Cn3cc(CCCCCN)nn3)CC2)nc(N2CCN(C(=O)CCCCCCCCCCNC(=O)C(CCC(=O)O)n3cc(CCCCCN)nn3)CC2)n1 (stereo unspecified),.,.,7.4,.,.,.,.,.,
NC(=O)c1ccccc1NC(=O)COc1ccc(Cl)cc1,-37.6,-1.8,-2.0,-2.6,-3.7,1.2,.,.,
CCCCN(CCCC)CCn1cnc2c([nH]c3ccc(OC)cc32)c1=O,-50.5,-5.2,1.4,15.3,4.8,19.3,.,.,
CC(=NOC(=O)c1ccc(F)cc1)c1sc(-c2ccc(Cl)cc2)nc1C,.,.,4.0,.,.,.,.,.,
O=C(CON=Cc1ccccc1OC(F)F)NCc1ccco1,.,.,4.7,.,.,.,.,.,
SMILES,PrP UTR inh,PrPC surface inh,Mtb hypoxia inh,GDH-TPI counter-1,Y pestis TopoI,Mtb FBA inh,Mtb FBA inh conf,GDH-TPI counter-2,others
O=C(O)CN1C(=O)/C(=C/c2ccccc2Br)Oc2ccccc21,-8.7,4.0,-1.3,8.2,-5.9,83.1*,-4.9,-5.1,
c1ccc2c(c1)Oc1cccc3cccc-2c13,-21.9,8.6,0.1,13.1,5.0,28.5*,85.9*,80.8*,
CCN(CC)c1ccc(C=NNC(=O)c2ccoc2C)c(O)c1,.,.,-0.2,.,.,.,.,.,
CCCC12CN3CCN(CC(C3)C1=NNC(=O)c1ccccc1Cl)C2,.,.,4.2,.,.,.,.,.,
CC(C)(C)NCc1cccn1-c1sc2c(c1C#N)CCCC2,-8.5,-0.9,.,12.1,5.3,75.9*,65.8*,52.5*,
Cc1c(O[C@@H]2O[C@H](CO)[C@@H](O)[C@H](O)[C@H]2O)ccc2c1oc(=O)c1ccccc12,-19.5,5.6,1.1,13.9,-9.6,88.0*,62.1*,52.4*,
Cn1c(SCc2cccc(C#N)c2)nc2ccccc2c1=O,-12.7,6.5,-4.3,5.5,44.7,28.6*,8.5,6.6,
CCOC(=O)c1oc2cccc(OCC(O)CNC(C)C)c2c1C (stereo unspecified),-14.5,-2.4,6.8,7.9,-3.4,90.9*,11.1,-4.1,GDH-TPI DR=1.51*
Cc1cc(=O)oc2cc(OCc3ccc(C(=O)N4CCN(c5ccc([N+](=O)[O-])cc5)CC4)cc3)ccc12,-101.2,4.9,-7.1,5.5,12.5,-2.8,.,.,
O=C(NN=Cc1ccc(Br)o1)c1cc([N+](=O)[O-])cc([N+](=O)[O-])c1,.,.,12.5,.,.,.,.,.,
O=C1NCCN1CCN1C(=O)c2ccccc2NC1c1ccccc1 (stereo unspecified),-30.2,8.3,0.1,4.1,-7.9,72.3*,108.4*,91.4*,
COc1cccc(-c2cc3nc(-c4ccccc4)cc(N4CCN(C(=O)c5ccoc5)CC4)n3n2)c1,.,5.5,.,-2.8,27.5,62.0*,151.3*,102.0*,
N#Cc1c(-c2ccc(F)cc2)c2c([nH]c1=O)-c1ccccc1OC2,-46.7,7.8,0.6,-7.7,-0.1,104.6*,+,+,
Cc1cc(NC(=O)C(C)SCC(=O)N(C)CC(=O)Nc2ccccc2C(F)(F)F)no1 (stereo unspecified),-10.8,8.0,2.2,-5.5,1.0,-1.1,.,.,
CCOC(=O)c1[nH]c2ccc(OCC)cc2c1NC(=O)CN1CCC2(CC1)OCCO2,-6.7,3.3,.,16.0,5.5,69.2*,+,+,
O=C(C=Cc1cccc(Cl)c1)OCc1cn2cc(Cl)ccc2n1,.,.,7.8,.,.,.,.,.,
